Only some compounds are listed: those with a hit (about 2.4% of all), similar ones and a draw of the others.
POLI inh: qHTS for Inhibitors of Polymerase Iota | DNA polymerase iota (Homo sapiens), Q9UNA4 | AID 588590, 2011 | 390,000 compounds, 1% hits | Pol iota fluorescent replication assay, 10 min | Potency, µM (top dose mostly 115 µM), without a hit: top-dose activity, negative = inhibition, actives largely listed as inhibitors
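Pol iota at 10 nM preincubated 15 min with compounds at room temperature; reaction started with fluorescent substrate, 50 nM final. Fluorescence read kinetically at 0 and 10 min; buffer-only wells as negative control.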
FEN1 inh: qHTS Assay for the Inhibitors of Human Flap endonuclease 1 (FEN1); P39748; Recombinant FEN1 flap cleavage, fluorescence, 15 min; Potency, µM (highest dose often 114 µM), without a hit: top-dose activity change, negative = inhibition, usual class: inhibitors; 390,000 compounds, 0.35% hits; further: on the % scale 0 is the no-effect control and ±100 the full control effect; nearly all actives have a fitted effect of over 65% in size
Target sequence (P39748 whole entry, looked up): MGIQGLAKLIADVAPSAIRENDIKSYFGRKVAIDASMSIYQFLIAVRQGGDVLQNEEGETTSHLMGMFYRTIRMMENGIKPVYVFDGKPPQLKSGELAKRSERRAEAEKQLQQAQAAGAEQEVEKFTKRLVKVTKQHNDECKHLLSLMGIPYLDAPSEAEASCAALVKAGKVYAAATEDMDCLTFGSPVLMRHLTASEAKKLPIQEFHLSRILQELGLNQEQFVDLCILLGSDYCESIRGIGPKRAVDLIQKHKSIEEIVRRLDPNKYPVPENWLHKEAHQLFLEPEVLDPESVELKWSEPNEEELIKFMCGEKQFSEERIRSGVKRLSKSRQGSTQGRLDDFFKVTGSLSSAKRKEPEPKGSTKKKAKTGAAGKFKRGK
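With each library titrated from low to high concentration, compounds met 10 nM FEN1 for 15 min at room temperature before 50 nM substrate was added; readings at 0 and 15 min fed four-parameter Hill curve fits.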
POLH inh: qHTS for Inhibitors of Polymerase Eta | 390,000 compounds, 1.2% hits | recombinant Pol eta, fluorescent DNA replication assay | AID 588591, 2011 | Potency, µM (titrated, usually from 114 µM), inactives show at the highest dose activity change, negative = inhibition, most hits filed as inhibitors; further: on the % scale 0 is the no-effect control and ±100 the full control effect
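Pol eta at 10 nM preincubated with compounds 15 min at room temperature; reaction started with fluorescent substrate (50 nM final) and read kinetically at 0 and 10 min.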
POLK inh: qHTS for Inhibitors of Polymerase Kappa; DNA polymerase kappa (Homo sapiens), Q9UBT6; purified Pol kappa, fluorescent DNA synthesis assay, 10 min; Potency, µM (top dose mostly 107 µM), for the others: at the highest dose activity, negative = inhibition, most hits filed as inhibitors; 400,000 compounds, 0.53% hits; AID 588579, 2011; further: on the % scale 0 is the no-effect control and ±100 the full control effect
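Pol kappa 10 nM + cpd, 15 min RT; start w/ substrate 50 nM final; fluorescence kinetic read, 0 and 10 min. Neg ctrl: buffer, no enzyme.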
WRN inhibitor: qHTS for Inhibitors of WRN Helicase; 360,000 compounds, 0.46% hits; WRN helicase unwinding, fluorescent forked duplex, kinetic; Potency, µM (highest dose often 114 µM), without a hit: at the top dose activity change, negative = inhibition, usual class: inhibitors; Bifunctional 3'-5' exonuclease/ATP-dependent helicase WRN (Homo sapiens), Q14191; further: on the % scale 0 is the no-effect control and ±100 the full control effect; nearly all actives have a fitted effect of over 55% in size
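Fluorescence dequenching readout, ex 525 nm/em 598 nm, kinetic mode: forked duplex DNA (100 nM final) with adjacent fluorophore and quencher unwound by WRN (20 nM final) with 2 mM ATP. Compound preincubation 15 min, room temperature.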
Pol beta inh: qHTS Assay for Inhibitors of DNA Polymerase Beta | P06746 | Pol beta primer extension/strand displacement, fluorescence kinetic | Potency, µM (highest dose often 114 µM), for the others: at the highest dose activity change, negative = inhibition, hits mostly inhibitors | 340,000 compounds, 1.3% hits | AID 485314, 2010; further: on the % scale 0 is the no-effect control and ±100 the full control effect
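10 nM enzyme + cpd, 15 min RT; start with substrate 50 nM final; read 0 min and after 10 min RT. Corrected, normalized data; 4-parameter Hill curve fit.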
* = called active by the depositor; u = inconclusive; x = no result shown; ! = repeats disagree; [ ] = dose if it differs, or a comment. The call rests on the fitted dose curve; in most records, active means well fitted curve in the direction sought with a large enough effect; inconclusive means small, poorly fitted or top-dose-only effect, or another doubt; inactive means no such curve, though single readings can be large; an effect the other way counts as inactive or inconclusive. Potency means the concentration at half of the fitted maximal effect.

SMILES	POLI inh	FEN1 inh	POLH inh	POLK inh	WRN inhibitor	Pol beta inh
COc1ccc(CNC(=O)COC(=O)c2ccccc2C(=O)c2ccccc2)cc1	3%	3%	-8%	-15%	-9%	1%
Cc1nc2cccnc2n1-c1cccc(C(=O)NCc2ccc(OC(C)C)cc2)c1	16%	-5%	-11%	-11%	x	75%
O=C(/C=C/c1ccco1)NC(=S)Nc1ccccc1	u	-26%	u	u	-9%[11.6 µM]	u
CCc1cc2c(=O)n(Cc3ccco3)c(SCc3c(C)noc3C)nc2s1	14µM*	-2%	-19%	-12%	-28%	0%
Cc1ccc(C(=O)Nc2cc(S(=O)(=O)N3CCOCC3)ccc2N2CCCC2)cc1	10%	-1%	-25%	-5%	0%	x
ON=C1c2cc(OCCN3CCCCC3)ccc2-c2ccc(OCCN3CCCCC3)cc21	83%	32µM*	-18%	-8%	-26%	34%
N[C@@]1(C(=O)O)CO[C@H]2[C@H](C(=O)O)[C@H]21	x	x	x	-11%[60.1 µM]	x	x
CO/N=C(\C(=O)N[C@@H]1C(=O)N2C(C(=O)[O-])=C(C[n+]3cccc4c3CCC4)CS[C@H]12)c1csc(N)n1	x	x	x	-18%[19.4 µM]	x	x
CC(C)(C)C1CCc2c(sc(NC(=O)C3CC=CCC3C(=O)O)c2C#N)C1 (stereo not given)	6%	0%	u	-15%	-29%[57.1 µM]	71µM*
COc1ccc(NC(=O)c2cc(-c3ccc(OC)c(OC)c3)on2)cc1OC	-11%[58.9 µM]	1%	-4%	-21%	2%	25%
O=C(c1nc2ccc(Cl)cn2c1CN1CCC(CO)CC1)N1CCc2ccccc2C1	28%	6%	-18%	0%	-14%	7%
CN(C)CCCO[C@H]1[C@@H]2OC(C)(C)O[C@@H]2O[C@@H]1[C@H](O)CO	x	x	x	-6%[12 µM]	x	x
CC(=O)Nc1ccc(S(=O)(=O)O)c2cc(S(=O)(=O)O)c(N=Nc3ccc(N=Nc4ccc(S(=O)(=O)O)cc4)c4ccc(S(=O)(=O)O)cc34)c(O)c12	3.2µM*	1.3µM*	x	1.4µM*	x	x
CNc1ccc(Br)cc(C(=O)/C=C/c2cccc(OC)c2)c1=O	u	u	16µM*	u	-34%[57.1 µM]	-24%
CC(C)(C)c1cc(CCC(=O)NCCc2ccccn2)cc(C(C)(C)C)c1O	121%	0%	-16%	-1%	-1%	70%
COc1c(O)cc2oc(-c3ccc(O)cc3)cc(=O)c2c1O	-7%	-7%	-8%	u	-11%	u
Cc1ccccc1-c1cc2nccc(-c3cc(Cl)ccc3O)n2n1	6%	-9%	-12%	-5%	x	7%
CCOc1ccc(CCNC(=O)c2cc3cc4cc(OC)ccc4nc3s2)cc1OCC	-4%	11%	-11%	-29%	x	14µM*
Cc1ccc(/C=C/C(=O)O)cc1S(=O)(=O)N1CCc2ccccc2C1	106%	-13%	-7%	-4%	3%[57.1 µM]	6%
O=C(Nc1ccc(C2=NCCN2)cc1)c1ccc(C(=O)Nc2ccc(C3=NCCN3)cc2)c([N+](=O)[O-])c1	10µM*	40µM*	u	45µM*	u	2.2µM*
Nc1ccc(O)c(-c2nc3ccccc3s2)c1	u	-8%	u	u	-16%	7.9µM*
O=C(O)C1CCN(C(=O)CCc2ccccc2)CC1	189%	-5%	-17%	-2%	-18%	50µM*
COc1cccc(/C=C/C(=O)OCC(=O)NCCNC(=O)COC(=O)/C=C/c2cccc(OC)c2)c1	-16%	-2%	-16%	-3%	9%	x
CC(/C=C/C=C(\C)C(=O)O[C@@H]1O[C@H](CO[C@@H]2O[C@H](CO)[C@@H](O)[C@H](O)[C@H]2O)[C@@H](O)[C@H](O)[C@H]1O)=C\C=C\C=C(C)\C=C\C=C(/C)C(=O)O[C@@H]1O[C@H](CO[C@@H]2O[C@H](CO)[C@@H](O)[C@H](O)[C@H]2O)[C@@H](O)[C@H](O)[C@H]1O	x	x	x	21µM*	x	x
Cc1ccc(C)c(N(CC(=O)NCCSCc2ccco2)S(C)(=O)=O)c1	u	-13%	22µM*	79µM*	-35%	28µM*
SMILES	POLI inh	FEN1 inh	POLH inh	POLK inh	WRN inhibitor	Pol beta inh
CN(C)CCCNC(=O)c1ccccn1	11%	-6%	-6%	-6%	7%	8%
Cc1ccccc1Cn1ccc(NC(=O)c2cc3ncc(Br)cn3n2)n1	12%	-3%	-3%	-2%	-7%	20µM*
CCCCCCCCN1C(=O)[C@H](CC(=O)NCCCN2CCCC2=O)C[C@@]2(C(=O)OC)CC(C)(C)CC=C12	x	x	x	x	-4%	x
Cc1ccc(C(=O)Nc2ccc3nc(SCC(=O)N4CCCc5ccccc54)sc3c2)cc1	14%	2%	9%	5%	x	8%
COc1ccc(S(=O)(=O)N(Cc2ccccc2)c2ccccc2C(=O)Nc2ccccc2C(=O)NCc2ccco2)cc1	-5%	-3%	-19%	-20%	-10%	89µM*
O=C(O)c1ccc2c(c1)C(=O)N(CCc1ccccc1)C2=O	24%	4%	-24%	-13%	0%	19%
COc1cccc(Cn2cccc(NC(=O)NCc3ccccc3)c2=O)c1	49%	17%	0%	-3%	11%	2%
COC(=O)C(N)Cc1ccc(O)c(O)c1 (stereo not given)	u	-1%	6%	89µM*	-9%	-18%
COC(=O)[C@@H]1C[C@@]2(Br)c3ccccc3N(S(=O)(=O)c3ccccc3)[C@H]2N1C(=O)OC	89µM*	-4%	-17%	-1%	-12%[11.6 µM]	x
Cc1ccc(C(C)C)c(OCCSc2nc(-c3ccccc3F)nc3cc(=O)[nH]n23)c1	u	u	u	-11%	x	16µM*
O=C1NC(=S)S/C1=C\c1cc2ccccc2nc1N1CCCCC1	-9%	-12%	40µM*	-4%	8%[11.6 µM]	u
O=C(Nc1nccs1)[C@@H]1CC=C[C@@H]2CCN(Cc3ccc(Cl)c(Cl)c3)C(=O)[C@@H]21	9%	-26%	x	-9%	x	x

High-throughput results as filed in PubChem BioAssay.
